Data from PubChem BioAssay (NCATS).
Values without a mark were called inactive. No rule for the calls is given here.

Test system: HIV-1 nucleocapsid protein NCp7 (binding to TG oligonucleotide)
Test: HIV Nucleocapsid (AID 346);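 also: potency is for inhibitors that block NC binding and lower polarization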
Conditions: HIV-1 NC / fluorescein-TGTGTGTG probe, fluorescence polarization
How it was run: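 HIV-1 NC (100 nM) binding to fluorescein-labelled ssDNA TG4xF (10 nM) in Hepes pH 7.5, 250mM NaCl, 1uM ZnCl2, TCEP and 2-mercaptoethanol; compounds pin-transferred, 1 hr room temperature, fluorescence polarization read on CCD imager.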
Potency is read from the fitted curve at half-maximal effect.

| Compound | Potency [µM] |
| --- | --- |
| CN(C)c1ncc2nc(-c3ccc(Cl)cc3)c(=O)n(C)c2n1 | > 20 |
| COc1ccc(Oc2ncc3nc(CCc4ccccc4)c(=O)n(C4CC4)c3n2)cc1 | > 20 |
| CCNc1ncc2nc(-c3ccc(F)cc3)c(=O)n(CCOC)c2n1 | > 4 |
| COCCn1c(=O)c(-c2ccccc2)nc2cnc(N3CCOCC3)nc21 | > 20 |
| O=C(c1cnccn1)N1CCC2(CCN(Cc3ccncc3)CC2)CC1 | > 20 |
| COCC(=O)N1CCC[C@@]2(CCN(C(=O)Nc3cccc(F)c3)C2)C1 | > 20 |
| O=S(=O)(c1ccccc1)N1CCC2(CCN(c3ccc(-c4ccccc4)cc3)CC2)CC1 | > 20 |
| O=C(c1ccco1)N1CCC2(CC1)CCN(c1ccc(-c3ccccc3)cc1)CC2 | > 20 |
| Cc1cnc(CNc2ncnc3ccc(-c4cccc(C#N)c4)cc23)cn1 | > 20 |
| CCNc1ncc2nc(-c3ccc(F)cc3)c(=O)n(C)c2n1 | > 20 |
| COCC(=O)N1CCC2(CC1)CCN(c1ccccc1)CC2 | > 20 |
| N#Cc1ccc(CN2CC[C@@]3(CCCN(C(=O)c4ccncc4)C3)C2)cc1 | > 20 |
| COCC(=O)N1CCC2(CC1)CCN(c1cccc(-c3ccccc3)c1)CC2 | > 20 |
| CN(C)Cc1ccccc1-c1nc(N(C)C)c2ccccc2n1 | > 20 |
| N#Cc1cccc(NC(=O)N2CC3(CCN(C(=O)c4cnccn4)CC3)C2)c1 | > 20 |
| O=C(Nc1ccccc1)N1CC[C@@]2(CCCN(C(=O)c3ccco3)C2)C1 | > 20 |
| COc1ccc(-c2nc3cnc(N(C)C)nc3n(CCc3ccccc3)c2=O)cc1 | > 4 |
| Cc1cnc(CNc2ncnc3ccc(-c4ccccc4Cl)cc23)cn1 | > 20 |
| COCCNc1nc(-c2ccc(N(C)C)cc2)nc2ccccc12 | > 20 |
| c1cn(-c2ncnc3ccc(-c4ccoc4)cc23)cn1 | > 20 |

| Compound | Potency [µM] |
| --- | --- |
| CS(=O)(=O)N1CCC2(CC1)CN(c1ccccc1)C2 | > 20 |
| Cn1c(=O)c(-c2ccc(Cl)cc2)nc2cncnc21 | > 20 |
| O=c1c(-c2cccc(F)c2)nc2cncnc2n1-c1ccccc1 | > 20 |
| CN(C)C(=O)c1ccc(-c2cncnc2NCCc2cnc[nH]2)cc1 | > 20 |
| COc1ccc(-c2nc3cnc(Oc4ccccc4)nc3n(C3CC3)c2=O)cc1 | > 20 |
| COc1ccc(CNc2ncncc2-c2ccccc2CN(C)C)c(OC)c1 | > 20 |
| O=c1c(-c2cc(F)cc(F)c2)nc2cnc(N3CCOCC3)nc2n1C[C@H]1CCCO1 | > 20 |
| Cc1ccccc1-c1nc(N(C)C)c2ccccc2n1 | > 20 |
| N#Cc1cccc(-c2nc(Nc3ccccc3)c3ccccc3n2)c1 | > 20 |
| COc1cccc(Cn2c(=O)c(-c3ccccc3)nc3cnc(OC)nc32)c1 | > 20 |
| COCCn1c(=O)c(-c2ccc(OC)cc2)nc2cnc(OCc3ccccc3)nc21 | > 20 |
| c1ncc(-c2ccc3c(c2)OCO3)c(NCCc2cnc[nH]2)n1 | > 20 |
| COCCn1c(=O)c(-c2ccccc2)nc2cnc(N3CCNCC3)nc21 | > 20 |
| O=c1c(CCc2ccccc2)nc2cnc(N3CCNCC3)nc2n1C1CC1 | > 20 |
| O=c1c(-c2ccccc2)nc2cnc(Oc3ccccc3)nc2n1C1CC1 | > 20 |
| O=C(c1ccncc1)N1CCC2(CC1)CCN(c1cccc(-c3ccccc3)c1)CC2 | > 20 |
| CN(C)c1nc(-c2cccnc2)nc2ccccc12 | > 20 |
| CS(=O)(=O)N1CCC[C@@]2(CCN(c3ncccn3)C2)C1 | > 20 |
| COc1cccc(-c2ccc3ncnc(NCCNC(C)=O)c3c2)c1 | > 20 |
| COc1ccccc1CN1CCCC2(CCN(C(=O)c3cc(C(F)(F)F)cc(C(F)(F)F)c3)CC2)C1 | > 20 |

| Compound | Potency [µM] |
| --- | --- |
| COc1ccc(-c2nc3cnc(N4CCN(C)CC4)nc3n(Cc3cccs3)c2=O)cc1 | > 4 |
| Cc1cnc(CNc2ncncc2-c2ccccc2CN(C)C)cn1 | > 20 |
| COc1ccc(CNc2nc(-c3ccc4c(c3)OCO4)nc3ccccc23)c(OC)c1 | > 20 |
| COc1ccc(-c2nc3cnc(OC)nc3n(Cc3ccc(F)cc3)c2=O)cc1 | > 20 |
| O=C(c1cc(C(F)(F)F)cc(C(F)(F)F)c1)N1CCC2(CCCN(Cc3nccs3)C2)CC1 | > 20 |
| Cc1noc(C)c1-c1ccc2ncnc(N3CCC(C(=O)O)CC3)c2c1 | > 20 |
| O=C(c1ccncc1)N1CCC2(CCCN(c3ncccn3)C2)CC1 | > 20 |
| O=C(Nc1ccccc1)N1CC[C@@]2(CCCN(C(=O)c3cccc(F)c3)C2)C1 | > 20 |
| COc1ccc(Oc2ncc3nc(C)c(=O)n(C)c3n2)cc1 | > 20 |
| CNc1nc(-c2ccoc2)nc2ccccc12 | > 20 |
| CN(C)C(=O)c1ccc(-c2cncnc2-n2ccnc2)cc1 | > 20 |
| O=C(c1ccco1)N1CCC[C@@]2(CCN(c3ccncc3)C2)C1 | > 20 |
| Cc1nc2cnc(N3CCOCC3)nc2n(CCC#N)c1=O | > 20 |
| c1ccc(-c2ccc(N3CC[C@@]4(CCCNC4)C3)cc2)cc1 | > 20 |
| COCCn1c(=O)c(C)nc2cnc(N3CCN(C)CC3)nc21 | > 20 |
| O=c1c(-c2cc(F)cc(F)c2)nc2cnc(Oc3ccccc3)nc2n1C1CC1 | > 20 |
| COc1ccccc1CN1CC2(CCN(C(=O)c3cc(C(F)(F)F)cc(C(F)(F)F)c3)CC2)C1 | > 20 |
| COc1cccc(-c2nc(NCc3ccccc3)c3ccccc3n2)c1 | > 20 |
| CS(=O)(=O)Nc1cccc(-c2nc(NCc3cccnc3)c3ccccc3n2)c1 | > 20 |
| CC(=O)NCCNc1nc(-c2cccnc2)nc2ccccc12 | > 20 |
